High-throughput results (PubChem BioAssay)
In the library only some 1.3% were active in any assay of this set; here they are far more common.
LRH-1 inv ag: LRH-1 (NR5A2) inverse agonists, primary screen, cell-based, luminescence, HEK293T, StAR-luciferase reporter; actives 0.13% (n = 360,000); Nuclear receptor subfamily 5 group A member 2 (Homo sapiens), O00482; inhibition, % at 3.6 µM; LRH-1 transfected, 24 h;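 active means inhibition above the mean inhibition of all tested compounds plus 3 SD, cut at about 73% in these data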;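 further: 0% = DMSO wells and 100% = reporter-only cells lacking LRH-1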
Gli-Sufu antag: Gli-Sufu pathway antagonists, primary screen, luciferase luminescence, Sufu-KO-LIGHT cells, uHTS | Sufu-KO-LIGHT fibroblasts, Gli luciferase reporter luminescence | inhibition, % at 5 µM | actives 0.74% (n = 340,000) | AID 588413, 2011;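 active means inhibition above about 55%, limit read from the data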;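 further: 0% = DMSO-treated cells and 100% = wells with medium but no cells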
NCOA3 inh: SRC3 coactivator transcriptional activity inhibitors, primary screen, cell-based, luminescence. Nuclear receptor coactivator 3 (Homo sapiens), Q9Y6Q9. HEK293 GAL4-SRC3 luciferase reporter. inhibition, % at 3.6 µM. actives 0.17% (n = 360,000);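 active means inhibition above a per-campaign cutoff, the mean of all compounds plus 3 SD, cut at about 60% in these data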;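 further: 0% = DMSO-treated cells and 100% = gossypol-treated cells at 36 µM; higher means less SRC3-driven luciferase light from the GAL4 reporter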
Target sequence (Q9Y6Q9 whole entry, looked up, the tested form may be a part): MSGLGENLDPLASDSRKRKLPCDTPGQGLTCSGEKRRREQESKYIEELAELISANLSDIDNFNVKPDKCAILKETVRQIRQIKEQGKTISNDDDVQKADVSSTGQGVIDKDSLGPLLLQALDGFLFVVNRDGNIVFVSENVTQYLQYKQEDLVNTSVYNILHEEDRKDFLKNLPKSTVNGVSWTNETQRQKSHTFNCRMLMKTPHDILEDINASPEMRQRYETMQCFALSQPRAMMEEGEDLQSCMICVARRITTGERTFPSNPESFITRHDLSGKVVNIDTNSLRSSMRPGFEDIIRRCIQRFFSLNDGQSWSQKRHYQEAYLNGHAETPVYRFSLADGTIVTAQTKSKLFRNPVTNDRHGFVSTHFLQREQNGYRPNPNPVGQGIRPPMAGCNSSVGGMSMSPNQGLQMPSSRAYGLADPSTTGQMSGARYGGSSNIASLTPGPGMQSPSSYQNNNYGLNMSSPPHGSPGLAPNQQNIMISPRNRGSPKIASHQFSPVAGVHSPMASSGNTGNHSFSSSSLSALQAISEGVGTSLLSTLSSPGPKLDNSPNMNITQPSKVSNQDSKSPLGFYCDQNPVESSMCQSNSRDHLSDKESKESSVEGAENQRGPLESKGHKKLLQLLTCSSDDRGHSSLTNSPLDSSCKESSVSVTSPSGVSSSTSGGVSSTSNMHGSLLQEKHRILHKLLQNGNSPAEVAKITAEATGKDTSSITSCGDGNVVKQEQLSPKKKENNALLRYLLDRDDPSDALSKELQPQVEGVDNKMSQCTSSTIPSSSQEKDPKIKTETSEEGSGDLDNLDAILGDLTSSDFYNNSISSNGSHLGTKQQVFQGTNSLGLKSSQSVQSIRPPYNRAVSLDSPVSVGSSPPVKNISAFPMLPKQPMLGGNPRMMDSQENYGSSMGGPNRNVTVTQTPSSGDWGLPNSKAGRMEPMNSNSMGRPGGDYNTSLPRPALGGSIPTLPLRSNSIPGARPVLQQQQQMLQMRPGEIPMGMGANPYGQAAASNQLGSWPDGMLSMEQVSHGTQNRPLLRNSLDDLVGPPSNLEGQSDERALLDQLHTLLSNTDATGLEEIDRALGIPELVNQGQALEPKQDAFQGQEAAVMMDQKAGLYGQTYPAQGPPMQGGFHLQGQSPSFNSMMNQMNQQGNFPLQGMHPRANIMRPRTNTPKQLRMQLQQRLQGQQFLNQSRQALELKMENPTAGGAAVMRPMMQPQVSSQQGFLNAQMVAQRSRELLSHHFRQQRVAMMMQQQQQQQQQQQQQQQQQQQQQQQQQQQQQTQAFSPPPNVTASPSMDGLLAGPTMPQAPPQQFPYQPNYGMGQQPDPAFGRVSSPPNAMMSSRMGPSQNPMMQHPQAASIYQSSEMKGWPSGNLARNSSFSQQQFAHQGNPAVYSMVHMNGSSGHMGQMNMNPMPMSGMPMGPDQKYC
NR2F2 inh: NR2F2 transcriptional activity inhibitors, primary screen, cell-based, luciferase reporter, HEK293T, luminescence; COUP transcription factor 2 (Homo sapiens), P24468; HEK293T NGFI-A luciferase reporter; inhibition, % at 8.6 µM; actives 0.7% (n = 370,000); AID 686940, 2013;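 active means inhibition above a per-plate cutoff, mean inhibition of test wells between control levels plus 3 SD, cut at about 38% in these data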;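 further: cells cotransfected with COUP-TFII expression vector driving the NGFI-A reporter; 0% = median of COUP-TF2 test wells and 100% = reporter-only cells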
NCOA1 inh: SRC1 coactivator transcriptional activity inhibitors, primary screen, cell-based, luminescence; HEK293 GAL4-SRC1 luciferase reporter; AID 588354, 2011; Nuclear receptor coactivator 1 (Homo sapiens), Q15788; actives 0.12% (n = 360,000); inhibition, % at 3.6 µM;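 active means inhibition above the campaign mean plus 3 SD, with each screening campaign given its own cutoff, cut at about 60% in these data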;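 further: 0% = DMSO treated cells and 100% = gossypol at 36 µM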
SRC2 inh: inhibition of GAL4-SRC2 driven luciferase reporter, primary screen, SRC2 inhibitor project, cell-based, luminescence | Nuclear receptor coactivator 2 (Homo sapiens), Q15596 | HEK293 GAL4-SRC2 luciferase reporter | inhibition, % at 9 µM | actives 0.17% (n = 370,000) | AID 651957, 2012;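 active means inhibition above the mean inhibition of all tested compounds plus 3 SD, set per campaign, cut at about 52% in these data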;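 further: 0% = DMSO treated cells and 100% = cells given Gossypol at 36 µM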
Gal4-VP16 ctr: Gal4-VP16 luciferase reporter inhibitors, counter-screen for COUP-TFII antagonist project, cell-based, luminescence, HEK293 | actives 25% (n = 2,500) | shares compounds with NR2F2 inh | inhibition, % at 8.5 µM; in the data active means inhibition above about 13%
NR2F2 inh conf: NR2F2 transcriptional activity inhibitors, confirmation, cell-based, luciferase reporter, HEK293, triplicate. shares compounds with NR2F2 inh. HEK293 NGFI-A luciferase reporter, luminescence. inhibition, % at 8.5 µM. actives 45% (n = 2,500). AID 687008, 2013;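 active means mean inhibition over three repeats above a set limit taken from the earlier primary screen, cut at about 38% in these data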;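 further: 100% = cells given the luciferase reporter alone without the COUP-TF2 vector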
* hit, by the source's call; / = no result given.

SMILES	LRH-1 inv ag	Gli-Sufu antag	NCOA3 inh	NR2F2 inh	NCOA1 inh	SRC2 inh	Gal4-VP16 ctr	NR2F2 inh conf
Cc1ccc(Cl)cc1N1CCN(C(=O)COc2ccc(S(=O)(=O)NC(C)C)cc2)CC1	-12	8	1	38*	18	-4	1	39*
COc1ccc(-c2nnc(SCC(=O)NN=C(C)c3cccc4ccccc34)n2-c2ccccc2)cc1	/	/	/	2	/	8	/	/
COc1ccc([C@@]23Oc4cc(OC)cc(OC)c4[C@]2(O)[C@H](O)[C@H](C(=O)N(C)C)[C@H]3c2ccccc2)cc1	100*	77*	89*	87*	90*	72*	20*	74*
O=[N+]([O-])c1ccc(C[n+]2cccc3ccccc32)cc1	12	0	4	-5	2	-9	/	/
COc1ccccc1N1CCN(C(=O)CCC(=O)N2CCN(c3ccccc3OC)CC2)CC1	-6	0	0	2	-15	-16	/	/
COC(=O)c1cc(-c2c(C)noc2C)c(=O)n2c1CCC2	/	/	/	-6	/	9	/	/
C=CCC(Nc1ccccc1)C12C=CC(O1)C(C(=O)OC)=C2C(=O)OC (stereo not drawn)	-6	2	3	-2	-4	-7	/	/
Cn1c(CNc2ccccc2F)nc2ccccc21	/	/	/	-46	/	/	/	/
Nc1ncc(-c2ccccc2)c(-c2ccc(O)cc2O)n1	28	23	14	32	20	14	/	/
O=C(Nc1ccc(Oc2cccnc2)cc1)C1CCN(Cc2cccc(Cl)c2)CC1	19	17	23	38*	7	18	13*	20
CCCC1CCC2(CC1)CCC2OC(=S)Nc1ccccc1OC (stereo not drawn)	/	/	/	5	/	/	/	/
CS(=O)(=O)N(CC(=O)N1CCN(c2cccc(Cl)c2)CC1)C1CCCCC1	2	4	14	-5	-16	19	/	/
Cc1ccc(NC(=O)c2ccc(S(=O)(=O)NCc3cccnc3)cc2)cc1C	-4	23	-13	-6	-13	-5	/	/
CCOC(=O)CSc1nc2ccc(NC(=O)CSc3nnnn3Cc3ccccc3)cc2s1	9	-20	2	16	12	2	/	/
Cc1ccc(OCCN2CCN(C(=O)CCC(=O)Nc3nnc(CC(C)C)s3)CC2)cc1	25	7	24	56*	32	8	4	33
CC(C)C[C@H](NC1(C(=O)NCCc2c[nH]c3ccccc23)CCN(C)CC1)C(=O)NCCCc1ccccc1	/	/	/	10	/	/	/	/
CN(C)c1ccc(C2Nc3ccccc3C(=O)N2CCCN2CCOCC2)cc1 (stereo not drawn)	9	3	12	47*	16	39	-11	-15
CC(C)(C)c1ccc(-n2ncc3c2CCCC3NC(=O)CN2CCCC2=O)cc1 (stereo not drawn)	2	37	29	43*	9	31	5	23
CC(C)Oc1ccc(/C=C(\C#N)C(=O)NC2CC2)cc1	-21	-3	-48	82*	-38	-81	-95	-37
Cc1cccc(C)c1OCc1cc(C(=O)N(Cc2c(C)nn(C)c2C)C2CC2)no1	12	44	23	51*	19	10	0	32
